Source: PubChem BioAssay (NCATS)
Inconclusive results are not listed. Entries that show only a call come without a potency. Calls of active or inactive are those of the source. Calls follow the shape of the dose curve; as a rule, active = well fitted curve in the direction sought with a large enough effect; inconclusive = small, poorly fitted or top-dose-only effect, or another doubt; inactive = no such curve, though single readings can be large; an effect the other way counts as inactive or inconclusive.

How the values were obtained:
[1] = qHTS of pediatric cancer cell lines to identify multiple opportunities for drug repurposing: Confirmatory screen for Rh30 cells (AID 1347126); settings: Rh30 rhabdomyosarcoma cell viability; series mostly up to 45.9 µM; also: nearly all actives have a fitted effect of over 55% in size; also: potency is read from the fitted curve at half-maximal effect
Summary of the method: (§1)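 Viability after 48 h compound treatment at 37C, 500-1,000 cells/well, read as ATP luminescence with CellTiter-Glo. Primary screens used 11-point (MIPE, 0.78 nM-46 µM) or 8-point (NPC, 0.59 nM-46 µM) final concentrations; follow-up screens used 11-point dilutions.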

[2] = qHTS of pediatric cancer cell lines to identify multiple opportunities for drug repurposing: Confirmatory screen for Saos-2 cells (AID 1347127); settings: Saos-2 osteosarcoma cell viability; series mostly up to 45.9 µM; also: nearly all actives have a fitted effect of over 60% in size; also: potency is read from the fitted curve at half-maximal effect
Summary of the method: as §1

[3] = qHTS of pediatric cancer cell lines to identify multiple opportunities for drug repurposing: Confirmatory screen for OHS-50 cells (AID 1347128); settings: OHS-50 osteosarcoma cells viability; series mostly up to 45.9 µM;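 also: compound exposure lasted 48 h at 37 degrees C; nearly all actives have a fitted effect of over 55% in size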; also: potency is read from the fitted curve at half-maximal effect
Summary of the method: as §1

[4] = tested on: Zika virus NS2B-NS3 protease; test: Primary screen GU AMC qHTS for Zika virus inhibitors (AID 1347154); settings: Zika NS2B-NS3 unlinked protease, AMC fluorogenic substrate; series mostly up to 54.1 µM; also: nearly all actives have a fitted effect of over 70% in size
Summary of the method: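 Unlinked Zika NS2B hydrophilic domain–NS3 protease complex at 25 nM in 10 mM Tris-HCl pH 8.0, 0.01% Tween 20, with an AMC peptide substrate. Fluorescence change (340/450 nm) over 15 min at room temperature, normalized to controls, fitted to 4-parameter Hill.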

[5] = qHTS of pediatric cancer cell lines to identify multiple opportunities for drug repurposing: Confirmatory screen for SK-N-SH cells (AID 1347129); settings: SK-N-SH neuroblastoma cell viability; series mostly up to 46.1 µM;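 also: potency is read from the fitted curve at half-maximal effect; cells exposed to compound for 48 h before viability read; nearly all actives have a fitted effect of over 60% in size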
Summary of the method: as §1

SMILES: Cc1c(N)nc([C@H](CC(N)=O)NC[C@@H](N)C(N)=O)nc1C(=O)N[C@H](C(=O)N[C@@H](C)[C@H](O)[C@@H](C)C(=O)N[C@@H](C(=O)NCCc1nc(-c2nc(C(=O)NCCC[S+](C)C)cs2)cs1)[C@@H](C)O)C(O[C@H]1O[C@H](CO)[C@H](O)[C@@H](O)[C@@H]1O[C@H]1O[C@H](CO)[C@@H](O)[C@H](OC(N)=O)[C@H]1O)c1cnc[nH]1 (stereo not given in full)
- Potency [1]: inactive
- Potency [2]: inactive
- Potency [3]: inactive
- Potency [4]: inactive

SMILES: Cc1[nH]nc2ccc(-c3cncc(OC[C@@H](N)Cc4c[nH]c5ccccc45)c3)cc12
- Potency [2]: 2610 nM (active)
- Potency [3]: 2610 nM (active)
- Potency [5]: 2960 nM (active)
- Potency [4]: inactive

SMILES: O=C(Nc1ccncc1)C(=O)c1cn(Cc2ccc(Cl)cc2)c2ccccc12
- Potency [1]: inactive
- Potency [2]: 585 nM (active)
- Potency [3]: 928 nM (active)
- Potency [4]: inactive

SMILES: CO[C@H]1CCC(O[C@H]2C[C@H]([C@]3(C)CC[C@]4(C[C@H](O)[C@@H](C)[C@@H]([C@@H](C)C=C(C)C(=O)[C@H](C)C[C@H](C)C(=O)O)O4)O3)O[C@]3(O[C@@H]([C@H]4O[C@@](O)(CO)[C@H](C)C[C@H]4C)C[C@H]3C)[C@H]2C)O[C@H]1C (stereo not given in full)
- Potency [1]: inactive
- Potency [3]: 2610 nM (active)
- Potency [5]: 5260 nM (active)
- Potency [4]: inactive

SMILES: C[C@@H]1O[C@@H](O[C@@H]2C=C3CC[C@@H]4[C@@H](CC[C@]5(C)[C@H](c6ccc(=O)oc6)CC[C@@]45O)[C@@]3(C)CC2)[C@H](O)[C@H](O)[C@H]1O
- Potency [1]: 46.5 nM (active)
- Potency [2]: 185 nM (active)
- Potency [3]: 16.5 nM (active)
- Potency [4]: inactive
